Assay results published in ChEMBL document CHEMBL3988442, “University of Dundee, Small-Polar-MMV Screening Library” (2021).
For some of these results: Potency and affinity values are given separately.

Key:
Parameters in all cases: scale not given: direction of the effect not stated beside the values
[1] = target: Protein translocase subunit SecA (Escherichia coli (strain K12)) (UniProt P10408); test: Assay to Identify E. coli SecA ATPase Inhibitors; type: functional; conditions: 30 µM
[2] = target: T1, Ubiquitin-activating enzyme e1, putative (Leishmania donovani (strain BPK282A1)) (UniProt E9BSI1); test: Leishmania donovani Ubiquitin Activating Enzyme (LdE1); type: functional; conditions: 30 µM
T1 sequence (whole entry): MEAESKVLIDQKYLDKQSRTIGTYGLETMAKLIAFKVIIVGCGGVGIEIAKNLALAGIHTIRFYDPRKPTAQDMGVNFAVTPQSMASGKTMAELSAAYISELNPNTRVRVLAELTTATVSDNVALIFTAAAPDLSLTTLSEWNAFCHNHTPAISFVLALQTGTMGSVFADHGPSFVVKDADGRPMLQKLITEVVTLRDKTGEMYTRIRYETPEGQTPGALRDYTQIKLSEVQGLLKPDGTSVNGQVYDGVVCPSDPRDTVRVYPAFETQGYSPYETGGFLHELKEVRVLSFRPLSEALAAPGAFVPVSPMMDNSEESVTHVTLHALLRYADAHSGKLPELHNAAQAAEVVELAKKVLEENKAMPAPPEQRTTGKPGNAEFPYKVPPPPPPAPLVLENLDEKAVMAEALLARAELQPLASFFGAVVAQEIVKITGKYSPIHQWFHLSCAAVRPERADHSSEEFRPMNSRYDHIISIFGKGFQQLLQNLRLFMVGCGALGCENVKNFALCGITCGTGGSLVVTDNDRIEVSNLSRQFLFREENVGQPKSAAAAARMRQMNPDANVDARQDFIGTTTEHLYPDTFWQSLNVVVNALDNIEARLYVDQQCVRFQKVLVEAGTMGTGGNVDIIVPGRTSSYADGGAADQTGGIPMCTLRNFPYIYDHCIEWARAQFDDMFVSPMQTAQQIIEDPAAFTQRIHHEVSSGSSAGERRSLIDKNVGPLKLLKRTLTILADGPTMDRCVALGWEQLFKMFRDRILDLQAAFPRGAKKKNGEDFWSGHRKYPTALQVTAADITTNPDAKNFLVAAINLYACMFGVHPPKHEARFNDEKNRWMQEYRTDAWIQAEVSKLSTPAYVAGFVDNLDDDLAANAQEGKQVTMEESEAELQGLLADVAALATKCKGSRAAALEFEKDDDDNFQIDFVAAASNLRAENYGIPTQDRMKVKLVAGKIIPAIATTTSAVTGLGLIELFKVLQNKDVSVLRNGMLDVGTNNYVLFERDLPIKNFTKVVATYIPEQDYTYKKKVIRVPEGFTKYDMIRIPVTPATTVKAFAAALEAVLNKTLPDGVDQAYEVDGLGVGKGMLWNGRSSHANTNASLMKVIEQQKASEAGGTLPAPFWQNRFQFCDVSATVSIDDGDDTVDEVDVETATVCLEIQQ

[3] = target: AMP-activated protein kinase, AMPK (Homo sapiens) (UniProt P54646+O43741+P54619+Q9UGJ0+Q9Y478+Q13131+Q9UGI9); test: AMP-dependent Kinase enzyme assay. An in vitro enzyme assay that detects ADP turnover that is directly proportional to AMPK activity. This uses naive AMPK that is activated during the assay with MK-8722; type: functional; conditions: 30 µM
[4] = target: Sialic acid-binding Ig-like lectin 9 (Homo sapiens) (UniProt Q9Y336); test: Hs-Siglec9 ALPHAscreen SOP 20170721; conditions: 10 µM
Sequence of Sialic acid-binding Ig-like lectin 9 (Homo sapiens) (Q9Y336 whole entry): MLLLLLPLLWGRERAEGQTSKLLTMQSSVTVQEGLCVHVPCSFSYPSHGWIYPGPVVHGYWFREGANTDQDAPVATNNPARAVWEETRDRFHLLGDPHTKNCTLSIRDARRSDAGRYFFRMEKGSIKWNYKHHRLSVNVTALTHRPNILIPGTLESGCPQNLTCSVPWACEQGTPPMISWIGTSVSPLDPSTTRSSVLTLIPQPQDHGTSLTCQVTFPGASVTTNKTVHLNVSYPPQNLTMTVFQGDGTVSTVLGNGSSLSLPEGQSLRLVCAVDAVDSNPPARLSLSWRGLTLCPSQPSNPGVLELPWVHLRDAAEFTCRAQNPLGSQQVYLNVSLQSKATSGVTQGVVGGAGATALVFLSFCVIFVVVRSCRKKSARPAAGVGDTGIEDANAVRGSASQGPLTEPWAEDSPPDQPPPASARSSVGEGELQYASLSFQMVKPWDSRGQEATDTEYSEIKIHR

Trypanosoma cruzi = test: Trypanosoma cruzi phosphomannomutase and mannose-1-phosphate guanylyltransferase assay; type: functional; conditions: 10 µM
[5] = target: T2, Arginase-2, mitochondrial (Homo sapiens) (UniProt P78540); test: in vitro enzyme assay to detect the production of urea directly proportional to the activity of Arginase II; type: functional; conditions: 33.3 µM; also: in the data most compounds retested in dose-response had high values
T2 sequence (whole entry): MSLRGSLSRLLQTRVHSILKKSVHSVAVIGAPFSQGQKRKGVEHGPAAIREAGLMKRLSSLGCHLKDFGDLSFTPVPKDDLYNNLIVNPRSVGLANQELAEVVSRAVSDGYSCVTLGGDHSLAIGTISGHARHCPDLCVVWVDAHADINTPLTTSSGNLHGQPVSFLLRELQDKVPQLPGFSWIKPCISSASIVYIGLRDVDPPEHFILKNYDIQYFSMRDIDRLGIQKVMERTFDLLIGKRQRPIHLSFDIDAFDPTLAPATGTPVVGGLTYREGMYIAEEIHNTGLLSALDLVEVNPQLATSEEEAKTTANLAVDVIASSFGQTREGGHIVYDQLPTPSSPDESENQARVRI

[6] = target: T3, Proteasome subunit beta (Trypanosoma cruzi) (UniProt O96673); test: Trypanosoma cruzi proteasome chymotrypsin-like activity (TcProtChymo) assay.; also: in the data most compounds retested in dose-response had high values; type: functional; conditions: 9.37 µM
T3 sequence (whole entry): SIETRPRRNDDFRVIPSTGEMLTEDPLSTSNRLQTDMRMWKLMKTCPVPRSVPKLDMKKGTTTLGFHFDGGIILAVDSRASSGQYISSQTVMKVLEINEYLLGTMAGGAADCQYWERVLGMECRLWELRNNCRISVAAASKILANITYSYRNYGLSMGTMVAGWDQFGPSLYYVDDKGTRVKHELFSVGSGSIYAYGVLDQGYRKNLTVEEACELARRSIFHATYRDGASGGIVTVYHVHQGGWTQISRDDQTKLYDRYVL

Homo sapiens = organism: Homo sapiens; test: To identify inhibition of the IFN signalling (Jak-Stat) pathway via expression of an eGFP reporter gene under the control of an IFN-stimulated response element (ISRE) containing MxA promoter.; type: functional; conditions: 30 µM
[7] = target: T4, Tyrosyl-tRNA synthetase, putative (Trypanosoma cruzi (strain CL Brener)) (UniProt Q4DSP6); test: Trypanosoma cruzi tyrosyl tRNA synthetase (TcYRS) _High Tyrosine SOP; type: functional; conditions: 30 µM; also: in the data most compounds retested in dose-response had high values
T4 sequence (whole entry): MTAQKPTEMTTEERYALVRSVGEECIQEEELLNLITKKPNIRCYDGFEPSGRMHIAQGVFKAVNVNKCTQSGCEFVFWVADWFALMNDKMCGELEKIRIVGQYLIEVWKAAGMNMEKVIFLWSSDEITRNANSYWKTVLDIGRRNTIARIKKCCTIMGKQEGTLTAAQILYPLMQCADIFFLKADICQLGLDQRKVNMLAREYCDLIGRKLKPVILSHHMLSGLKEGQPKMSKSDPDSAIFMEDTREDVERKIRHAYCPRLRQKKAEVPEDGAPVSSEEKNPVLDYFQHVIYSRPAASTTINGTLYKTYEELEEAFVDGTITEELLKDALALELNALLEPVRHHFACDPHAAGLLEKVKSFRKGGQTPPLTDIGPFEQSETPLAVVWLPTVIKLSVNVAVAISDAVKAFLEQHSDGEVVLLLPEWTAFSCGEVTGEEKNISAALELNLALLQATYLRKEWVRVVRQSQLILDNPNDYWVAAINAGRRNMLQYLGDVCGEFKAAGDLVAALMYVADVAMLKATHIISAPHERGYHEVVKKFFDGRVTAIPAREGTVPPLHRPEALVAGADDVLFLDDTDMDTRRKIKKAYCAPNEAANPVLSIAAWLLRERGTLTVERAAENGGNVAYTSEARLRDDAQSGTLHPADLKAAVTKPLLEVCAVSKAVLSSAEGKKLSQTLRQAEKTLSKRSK

[8] = target: T4, Tyrosyl-tRNA synthetase, putative (Trypanosoma cruzi (strain CL Brener)); test: Trypanosoma cruzi tyrosyl tRNA synthetase (TcYRS) SOP; type: functional; conditions: 30 µM
[9] = target: Chromo domain-containing protein 1 (Saccharomyces cerevisiae (strain ATCC 204508 / S288c) (Baker's yeast)) (UniProt P32657); test: ScCHD-1 Enzyme Inhibition Assay; type: functional; conditions: 30 µM; also: in the data most compounds retested in dose-response had high values
Sequence of Chromo domain-containing protein 1 (Saccharomyces cerevisiae (strain ATCC 204508 / S288c) (Baker's yeast)) (P32657 whole entry, the tested form may be a part): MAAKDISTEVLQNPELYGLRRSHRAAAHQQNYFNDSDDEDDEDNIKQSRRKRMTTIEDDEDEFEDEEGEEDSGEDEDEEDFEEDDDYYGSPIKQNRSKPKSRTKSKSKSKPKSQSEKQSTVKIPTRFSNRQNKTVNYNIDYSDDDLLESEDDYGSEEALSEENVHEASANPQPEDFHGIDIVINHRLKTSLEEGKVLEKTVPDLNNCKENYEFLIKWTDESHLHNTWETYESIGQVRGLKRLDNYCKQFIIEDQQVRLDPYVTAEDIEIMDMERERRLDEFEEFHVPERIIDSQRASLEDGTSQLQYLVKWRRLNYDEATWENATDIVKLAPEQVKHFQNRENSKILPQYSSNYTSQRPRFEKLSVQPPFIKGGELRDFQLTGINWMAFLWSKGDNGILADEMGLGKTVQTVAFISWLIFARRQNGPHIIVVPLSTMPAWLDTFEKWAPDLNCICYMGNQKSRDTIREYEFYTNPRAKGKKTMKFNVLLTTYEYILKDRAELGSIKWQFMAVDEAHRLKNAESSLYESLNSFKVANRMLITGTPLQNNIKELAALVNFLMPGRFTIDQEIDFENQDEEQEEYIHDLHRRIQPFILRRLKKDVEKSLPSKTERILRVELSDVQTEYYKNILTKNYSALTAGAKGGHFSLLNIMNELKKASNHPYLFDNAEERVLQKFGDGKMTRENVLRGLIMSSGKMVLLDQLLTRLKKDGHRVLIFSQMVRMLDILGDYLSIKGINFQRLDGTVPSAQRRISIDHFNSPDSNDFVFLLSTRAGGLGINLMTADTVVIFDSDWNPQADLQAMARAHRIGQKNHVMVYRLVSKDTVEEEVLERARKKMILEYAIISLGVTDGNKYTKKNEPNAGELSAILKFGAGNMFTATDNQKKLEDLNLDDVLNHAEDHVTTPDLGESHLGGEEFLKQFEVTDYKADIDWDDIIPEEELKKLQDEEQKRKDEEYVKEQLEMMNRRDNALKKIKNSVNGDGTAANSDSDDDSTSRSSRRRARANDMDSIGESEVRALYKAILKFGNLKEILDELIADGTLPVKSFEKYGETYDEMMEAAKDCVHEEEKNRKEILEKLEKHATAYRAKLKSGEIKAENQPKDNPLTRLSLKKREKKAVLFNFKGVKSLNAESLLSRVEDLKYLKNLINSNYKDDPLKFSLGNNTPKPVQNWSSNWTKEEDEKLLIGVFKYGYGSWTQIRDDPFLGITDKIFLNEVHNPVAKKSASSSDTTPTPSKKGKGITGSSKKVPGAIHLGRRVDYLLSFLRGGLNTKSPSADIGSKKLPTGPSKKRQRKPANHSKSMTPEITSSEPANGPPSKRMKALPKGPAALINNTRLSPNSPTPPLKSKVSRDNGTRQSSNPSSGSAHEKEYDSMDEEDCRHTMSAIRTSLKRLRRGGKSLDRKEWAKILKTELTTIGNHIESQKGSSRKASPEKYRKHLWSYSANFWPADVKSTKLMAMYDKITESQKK

Sequence of Protein translocase subunit SecA (Escherichia coli (strain K12)) (P10408 whole entry): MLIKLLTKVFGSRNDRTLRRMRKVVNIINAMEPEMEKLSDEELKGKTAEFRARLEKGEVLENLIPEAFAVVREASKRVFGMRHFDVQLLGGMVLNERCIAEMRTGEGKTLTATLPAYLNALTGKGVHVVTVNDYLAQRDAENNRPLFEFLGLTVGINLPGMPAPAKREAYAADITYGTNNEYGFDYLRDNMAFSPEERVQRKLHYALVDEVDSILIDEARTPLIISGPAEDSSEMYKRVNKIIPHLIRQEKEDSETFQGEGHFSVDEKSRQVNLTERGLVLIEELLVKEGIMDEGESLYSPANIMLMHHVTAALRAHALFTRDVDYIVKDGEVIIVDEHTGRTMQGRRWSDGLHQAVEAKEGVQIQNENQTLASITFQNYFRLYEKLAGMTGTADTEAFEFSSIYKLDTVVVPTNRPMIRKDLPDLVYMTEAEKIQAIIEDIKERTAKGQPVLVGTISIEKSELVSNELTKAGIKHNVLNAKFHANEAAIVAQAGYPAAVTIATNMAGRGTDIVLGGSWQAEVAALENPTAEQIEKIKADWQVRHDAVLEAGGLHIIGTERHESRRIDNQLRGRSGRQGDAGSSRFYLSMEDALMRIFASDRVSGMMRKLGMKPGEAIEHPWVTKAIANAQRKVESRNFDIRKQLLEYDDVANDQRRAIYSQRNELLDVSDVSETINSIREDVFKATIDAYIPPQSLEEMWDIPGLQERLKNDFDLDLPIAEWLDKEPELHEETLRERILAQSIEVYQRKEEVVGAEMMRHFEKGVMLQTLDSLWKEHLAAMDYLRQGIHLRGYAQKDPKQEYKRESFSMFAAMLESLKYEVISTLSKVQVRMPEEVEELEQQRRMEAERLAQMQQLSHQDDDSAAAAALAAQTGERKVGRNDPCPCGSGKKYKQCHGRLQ

SMILES	Percent Effect [1] [%]	Percent Effect [2] [%]	Percent Effect [3] [%]	Percent Effect [4] [%]	Percent Effect (Trypanosoma cruzi) [%]	Percent Effect [5] [%]	Percent Effect [6] [%]	Percent Effect (Homo sapiens) [%]	Percent Effect [7] [%]	Percent Effect [8] [%]	Percent Effect [9] [%]
Cc1noc(C2CCCN(C(=O)c3ccc(Br)cc3F)C2)n1 (stereo not given)	-5.32	10.4	2.06	2.58	6.95	2.74	6.87	-5.04	1.91	18.8	-19.5
Cn1ccnc1CN1CCN(Cc2cc(C#N)ccc2F)CC1	-2.4	2.7	1.09	-1.18	-9.38	6.1	10.8	20	5.94	6.1	3.16
CSCC(=O)N1C[C@H]2CC[C@@H]1CN(Cc1ccccc1)C2	-2.57	8.22	14.1	-0.0854	0	0.455	10.8	15.3	11.8	12.5	-6.22
CC(C(=O)N1CCc2ccccc2C1)n1cc(Br)cn1 (stereo not given)	-0.393	0	-6.91	6.63	4.42	-6.9	7.82	19.8	4.3	13.6	-3.62
O=C(CC1CC1)N1CCn2cc(Cn3cncn3)nc2C1	-2.33	10.4	4.72	3.11	-4.04	-13.6	10.8	2.39	3.17	11.5	-6.64
Cc1nc(C2CCCN(C(=O)c3ccco3)C2)no1 (stereo not given)	-7.21	1.27	1.16	-2.53	-0.308	-0.645	1.37	16	1.04	-7.59	-4.36
CC(NC(=O)Cc1cccs1)c1nnc2n1CCCCC2 (stereo not given)	-5.37	10.8	0.496	4.55	1.95	-1.66	-7.54	-0.0451	3.96	15.8	1.56
CN(Cc1cccs1)C(=O)CN1CCCC1Cn1cncn1 (stereo not given)	-1.48	10.4	-63.7	2.24	-1.08	-5.52	20.3	-3.55	7.53	13.6	-2.25
COCCO[C@H]1CCN(C(=O)c2ccno2)[C@H]1Cc1cnn(C)c1	-1.65	-2.7	-2.17	-4.71	-2.54	1.67	2.79	-28.8	4.95	-3.66	1.61
CC(O)CN1CCN(C(=O)CN(C)c2ccc(Cl)cn2)CC1 (stereo not given)	-0.0278	-2.7	-4.09	7.01	-1.93	-2.38	14.8	14.1	4.76	7.32	-3.67
CCC(O)CN1CCN(C(=O)c2cccn2Cc2ccccc2)CC1 (stereo not given)	-7.42	10.1	-1.72	3.91	-5.95	-0.38	-3.69	20.8	0.493	11.4	-3.89
COc1ncnc2c1CCN(c1cc(C(F)(F)F)ncn1)CC2	-3.48	8	4.03	-3.21	-6.56	-57.5	6.67	20.9	-1.04	7.5	-7.82
COc1ccc(CC(=O)N2CCCN(c3ccc(C#N)cc3)CC2)cc1	-3.96	-5.26	8.87	-0.428	-5.75	-8.28	11.8	-1.35	-3.19	2.6	-7.99
CCS(=O)(=O)N1C[C@H]2CCC[C@@]2(COc2ccccn2)C1	-2.05	12	-6.57	2.8	-0.393	-6.16	10.5	33	2.12	5.13	-1.39
CC(C)(N)CN1CCC(c2nnc(CN3CCCC3)n2C2CC2)CC1	-7.06	8	3.2	2.76	-0.0974	5.73	15.5	8.71	2.73	6.17	-4.27
Cc1ccc(-c2cccc(-c3ccn(CCN4CCCC4)n3)c2)nn1	-0.771	-8.11	-1.02	3.72	-3.09	0.952	4.31	7.06	5.82	0	0.00646
O=C(c1cccnc1)N1C[C@@H]2CC[C@H](C1)N(Cc1cc(F)ccc1F)C2	0.34	11	29.4	-0.061	3.33	0	10.3	21.9	7.53	15	-7.41
CCc1nccn1C1CCCN(C(=O)c2ccc3nncn3c2)C1 (stereo not given)	-5.07	7.79	-4.63	9.34	5.06	-1.78	2.03	9.22	6.8	19.5	-7.6
COCCO[C@H]1CCN(C(=O)c2ccc[nH]2)[C@H]1Cc1ccncc1	-5.53	0	12.9	1.19	-3.74	-2.1	2.73	-2.22	3.19	6.41	0.525
c1cnc(-c2nc(CNCCn3cccn3)cs2)nc1	-0.355	-2.63	7.92	-0.779	-1.5	-2.68	7.18	9.32	-0.49	-4.88	-6.78
